Pol kappa inh = inhibitors of human DNA polymerase kappa; Q9UBT6; purified Pol kappa, fluorescent DNA synthesis assay, 10 min; Potency, µM (top dose mostly 107 µM), for the others: top-dose activity, negative = inhibition, most hits filed as inhibitors; 0.53% of 400,000 active; also: potency is read from the fitted curve at half-maximal effect; % is scaled to controls: 0 for no effect and ±100 for the full control effect
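Enzyme at 10 nM met test compounds for 15 min at room temperature. Substrate addition (50 nM final) began the reaction, which was monitored by fluorescence at 0 and 10 min.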
Pol iota inh = DNA polymerase iota (human) inhibition; Q9UNA4; Pol iota fluorescent replication assay, 10 min; Potency, µM (top dose mostly 115 µM), inactives show top-dose activity, negative = inhibition, most hits filed as inhibitors; 1% of 390,000 active; AID 588590; also: potency is read from the fitted curve at half-maximal effect
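Fluorescent replication assay read twice, at 0 min and 10 min after adding 50 nM (final) substrate. Enzyme (10 nM) and compounds were first incubated 15 min at room temperature; enzyme-free buffer wells were negative controls.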
FEN1 inh = inhibitors of human flap endonuclease 1; Potency, µM (series often up to 114 µM), without a hit: at the top dose activity change, negative = inhibition, actives largely listed as inhibitors; AID 588795; 0.35% of 390,000 active; Recombinant FEN1 flap cleavage, fluorescence, 15 min; also: potency is read from the fitted curve at half-maximal effect; % is scaled to controls: 0 for no effect and ±100 for the full control effect; nearly all actives have a fitted effect of over 65% in size
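With each library titrated from low to high concentration, compounds met 10 nM FEN1 for 15 min at room temperature before 50 nM substrate was added; readings at 0 and 15 min fed four-parameter Hill curve fits.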
Pol beta inh = inhibitors of human DNA polymerase beta | 1.3% of 340,000 active | Pol beta primer extension/strand displacement, fluorescence kinetic | P06746 | Potency, µM (titrated, usually from 114 µM), inactives show top-dose activity change, negative = inhibition, actives largely listed as inhibitors; also: potency is read from the fitted curve at half-maximal effect; % is scaled to controls: 0 for no effect and ±100 for the full control effect
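Values derive from four-parameter Hill fits of normalized kinetic data: reads at 0 and 10 min following addition of 50 nM substrate to 10 nM Pol beta preincubated 15 min with compound.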
PI5P4K alpha inh = blocks human PI5P4K alpha kinase activity | AID 652105 | 1.2% of 330,000 active | P48426 | PI5P4Kalpha enzyme, ADP-Glo luminescence, 60 min; active compounds read low | max response, %; active = max response of -50% or lower; inconclusive = between -30% and -50%; inactive = -30% or higher; also: value at the top dose of about 77 µM; % is scaled to controls: 0 for no effect and ±100 for the full control effect
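ADP-Glo luminescence end-point after a 60 min room-temperature kinase reaction. PI5P4Kalpha and substrate in HEPES pH 7.4 buffer with EGTA, 0.1% CHAPS and 5% DMSO; ATP at 5 microM final.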
POLH inh = inhibitors of human DNA polymerase eta; Q9Y253; Potency, µM (doses to about 114 µM), for inactives: at the highest dose activity change, negative = inhibition, actives largely listed as inhibitors; 1.2% of 390,000 active; recombinant Pol eta, fluorescent DNA replication assay; also: potency is read from the fitted curve at half-maximal effect; % is scaled to controls: 0 for no effect and ±100 for the full control effect
Target sequence (Q9Y253 whole entry, looked up): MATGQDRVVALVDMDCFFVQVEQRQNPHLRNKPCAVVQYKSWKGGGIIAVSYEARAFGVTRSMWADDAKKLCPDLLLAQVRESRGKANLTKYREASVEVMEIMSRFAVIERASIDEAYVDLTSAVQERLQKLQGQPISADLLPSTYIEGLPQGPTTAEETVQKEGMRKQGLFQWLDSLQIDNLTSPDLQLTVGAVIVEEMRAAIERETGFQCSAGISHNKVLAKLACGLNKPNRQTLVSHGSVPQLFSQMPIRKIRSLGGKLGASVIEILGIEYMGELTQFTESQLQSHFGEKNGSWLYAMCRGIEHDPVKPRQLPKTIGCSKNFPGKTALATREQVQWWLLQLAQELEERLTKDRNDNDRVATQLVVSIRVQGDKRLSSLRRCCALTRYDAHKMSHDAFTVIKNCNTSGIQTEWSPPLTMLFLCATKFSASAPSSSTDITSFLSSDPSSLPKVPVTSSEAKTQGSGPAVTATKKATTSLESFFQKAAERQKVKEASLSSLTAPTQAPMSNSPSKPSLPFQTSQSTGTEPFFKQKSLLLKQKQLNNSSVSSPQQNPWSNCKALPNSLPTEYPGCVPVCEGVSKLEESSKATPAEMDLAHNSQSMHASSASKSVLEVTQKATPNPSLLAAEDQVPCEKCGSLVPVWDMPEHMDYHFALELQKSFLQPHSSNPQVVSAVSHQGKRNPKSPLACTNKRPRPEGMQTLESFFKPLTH
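Fluorescent replication assay: 50 nM final substrate added after a 15 min room-temperature compound preincubation with 10 nM enzyme. Signal taken at 0 min and again at 10 min.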
The depositor's hits bear a star; ? = inconclusive; . = no result given; ! = a repeat was not active; [ ] = another dose, or the depositor's remark. Compounds with a hit are over-represented: about 2.8% of the library has one in this group of screens. Unless noted, calls follow the shape of the dose curve; as a rule, active = well fitted curve in the direction sought with a large enough effect; inconclusive = small, poorly fitted or top-dose-only effect, or another doubt; inactive = no such curve, though single readings can be large; an effect the other way counts as inactive or inconclusive.

SMILES	Pol kappa inh	Pol iota inh	FEN1 inh	Pol beta inh	PI5P4K alpha inh	POLH inh
O=C(CCc1nc2ccccc2[nH]1)N1CCN(C(=O)c2ccco2)CC1	13%	1%	0%	0%	1	-15%
Oc1c(Br)cc(Br)cc1/C=N/Nc1ccc(Cl)nn1	-8%	-19%	6%	-1%	0	-14%
CCOc1ccc(C(=O)NCc2ccco2)cc1	?	?	-4%	22µM*	.	?
O=C(Nc1ccc2nc(-c3ccco3)c(-c3ccco3)nc2c1)N1CCCC1	32µM*	3.2µM*	11µM*	.	.	.
O=c1[nH]c2cc3c(cc2cc1CN(Cc1cccnc1)Cc1nnnn1Cc1ccco1)OCCO3	89µM*	16µM*	?	40µM*	.	?
COc1ccccc1-n1c(C)cc(/C=C2/C(=N)N3C(=NC2=O)SN=C3S(C)(=O)=O)c1C	-36%	-6%	-1%	-12%	-51*	79µM*
CCn1ccc(C(=O)NC2C(=O)N3C(C(=O)O)=C(C)CSC23)n1 (centres undefined)	-3%	-10%	5%	-2%	?	-8%
CCOC(=O)c1cc2c(=O)n3ccccc3nc2n(Cc2ccco2)c1=NC(=O)c1cccnc1	-38%	?	-2%	18µM*	-16	?
O=C(Cn1ncc(Cl)c(Cl)c1=O)NC(=O)NC1CCCCC1	-15%	?	-12%	.	-50*	?
CCOC(=O)c1c(S(=O)(=O)N2CCCC(C(=O)NCc3ccccc3OC)C2)c(C)n(C)c1C (centres undefined)	2%[60.1 µM]	6%	-1%	20%	.	-10%
Cc1ccccc1C(=O)Oc1cccc2c(O)cccc12	-4%	121%	-2%	4%	16	-16%
O=C(CSc1ccccc1)N1CCN(S(=O)(=O)c2ccccc2F)CC1	-39%	50µM*	4%	45µM*	?	?
COc1ccccc1/C=C1\SC(=S)N(CC(=O)NC2CCS(=O)(=O)C2)C1=O (centres undefined)	5%	7%	-7%	?	2	-8%
COc1ccc2c(c1)oc(=O)c1c3ccccc3[nH]c21	-26%	-26%	-13%	22µM*	-9	-12%
CCN(CC)CCOC(=O)c1ccc(N/C=C(/C#N)c2nc(-c3ccc(OC)cc3)cs2)cc1	-12%	33%	?	?	-69*	2%
Cc1ccc(C(=O)Oc2coc(CSc3nnc(NC(=O)C4CC4)s3)cc2=O)cc1	-14%	?	6%	1%	6	?
CCOc1cc(/C=C2\SC(=S)N(NS(=O)(=O)c3ccc(C)cc3)C2=O)ccc1O	?	?	-34%	.	-59*	?
CC(=O)c1sc(N/N=C/c2cccc(O)c2)nc1C	-16%	-30%	-9%	-29%	?	-6%
CC(C)CCN(C(=O)c1csnn1)C(C(=O)NC1CCCCC1)c1ccc(F)cc1 (centres undefined)	-2%	89%	-3%	16%	-3	-7%
CC(=O)NC(Cc1c[nH]c2ccccc12)C(=O)NCc1ccco1 (centres undefined)	0%	-7%	7%	30%	2	-7%
COc1ccc(-n2c(=O)c3c4c(sc3n(Cc3cc(=O)n5c(C)cccc5n3)c2=O)CCC4)c(OC)c1	-11%	79µM*	-7%	-20%	.	?
COc1ccc2c(c1)c(=O)oc1c(C)c(OCc3ccc(C(=O)O)cc3)ccc12	-4%	?	?	?	?	?
CC(CCc1ccco1)NC(=O)c1cccc2c1C(=O)N(C1CCCCC1)C2 (centres undefined)	-8%	7%	-3%	?	-5	-18%
COc1ccc(C(=O)N[C@H](C(=O)N2CCN(c3ccccc3F)CC2)C(C)C)cc1	7%	-20%	-16%	16%	3	-1%
CC(C)(C)OC(=O)C[C@@H]1C/C=C\C[C@H](CC(=O)N(CCO)Cc2ccccc2)C(=O)NCCOC1=O	5%	16%	7%	.	-6	-7%
SMILES	Pol kappa inh	Pol iota inh	FEN1 inh	Pol beta inh	PI5P4K alpha inh	POLH inh
NC(CO)(CO)COCc1ccccc1	6%	30%	0%	?	-2	-17%
CCC1CCCCN1C(=O)CSc1nc2ncccc2[nH]1 (centres undefined)	25µM*	?	?	45%	0	-12%
Cc1cc(C)n(-c2cccc(CN(C)Cc3nc(-c4cnccn4)no3)c2)n1	1%	29%	-5%	-28%	1	-20%
C[n+]1ccc(/C=C/c2ccc(Br)cc2)cc1	89µM*	?	-11%	-31%	-4	-25%
COc1ccc(C(=O)N(c2ccccc2)C2C=CS(=O)(=O)C2)cc1 (centres undefined)	-8%	10%	4%	2%	.	-4%
Cc1ccc(S(=O)(=O)N2Cc3ccccc3CC2C(=O)Nc2ccc3c(c2)OCO3)cc1 (centres undefined)	50µM*	?	-4%	22µM*	-51*	10µM*
COc1ccc(CCNC(=O)c2cccc(S(=O)(=O)N3CCc4ccccc4C3)c2)cc1	0%	-2%	-17%	.	-3	3%
CCCCNC(=S)N/N=C/c1ccc(C#N)cc1	?	-97%	?	0%	-73*	-98%
Cc1cncn1CCc1nc2c3ccccc3nc(SCC(=O)Nc3cccc(Cl)c3)n2n1	5%[60.1 µM]	17%	4%	-8%	1	-12%
CN(C(=O)c1cc2nc(-c3ccc4c(c3)OCO4)cc(C(F)(F)F)n2n1)c1ccc(OC(F)(F)F)cc1	-8%	-7%	18%	13%	.	2%
Cn1c(=O)c2c([nH]c(=S)n2CCCc2ccccc2)n(C)c1=O	-8%	2%	?	-18%	-94*	-3%
O=C(COC(=O)/C=C/c1ccco1)NCCN1C(=O)CSC1=O	-20%	-16%	-1%	.	-8	50µM*
O=c1oc2ccccc2c(O)c1/C=C1\C=Nc2ccccc21	-14%	?	0%	-14%	-56*	9%
CC(C)n1c(=O)[nH][nH]c1=S	0%	72%	-4%	1%	-103*	-3%
COc1ccc(C(=O)Oc2ccc(/C=N/Nc3ccc(Cl)c(C(=O)O)c3)cc2OC)cc1	-28%	9%	?	?	2	79µM*
O=C(NC1CCCCCC1)c1cc(-c2ccccn2)nc2ccccc12	-6%	-6%	-20%	19%	-6	4%
Cc1cccc(C)c1NC(=O)C1(C)CN(S(C)(=O)=O)CC(=O)N1Cc1cccc(F)c1 (centres undefined)	.	.	.	.	0	.
C#CCOCCOCCOCCNc1nc(N2CCN(C(=O)CCCCCCCCCCNC(=O)[C@H](CCCCN)n3cc(CCO)nn3)CC2)nc(N2CCN(C(=O)CCCCCCCCCCNC(=O)[C@@H]([C@H](C)O)n3cc(C)nn3)CC2)n1	21%	?	?	.	-84*	?
COc1ccc(C)cc1NC(=O)CSc1ccc(-c2ccco2)nn1	?	32µM*	7%	-3%	?	?
N#Cc1cnc(NN)nc1	-19%	?	0%	8%	-2	1%
COc1ccc(S(=O)(=O)N(CC(=O)O)c2ccccc2)cc1	-24%	100µM*	-4%	15%	.	-6%
O=S(=O)(NCC(c1ccco1)S(=O)(=O)c1cccs1)c1ccccc1 (centres undefined)	-2%[60.1 µM]	16%	18%	9%	.	-13%

High-throughput results (PubChem)
